Each structure is given as a SMILES string. Calls of active or inactive are those of the source.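 Rule for the calls: active = falling FRET signal with an AC50 fitted within ten times the highest valid concentration tested for that sample (actives reach about 61 µM in these data); inactive = the rest, including compounds that raise the signal.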

This assay in a line: YIC FRET probe signal interference, dose response, counter-screen for RanGTP-importin-beta inhibitor project, biochemical, dry powder samples (AID 493094). The conditions noted are these: cell-free YIC FRET probe, YFP/CFP ratio; series mostly up to 100 µM. A general note: Counterscreens check selectivity or assay interference.
With `Cc1cc(Nc2ccc(C(F)(F)F)cc2)n2ncnc2n1`, the AC50 (usually the concentration giving half of the maximal activity seen) was “inactive”.
For `O=c1[nH]c(N2CCCC2)nc2ccccc12` the value was “inactive”; for `COc1cc2nc(N3CCCC3)nc(N3CCCC3)c2cc1OC`, “inactive”; for `CCCN(CCC)c1nc(N2CCOCC2)nc2ccccc12`, “inactive”.
Next, `CC1(C)CC(=O)c2c(C(F)(F)F)nn(-c3ccc(C(N)=O)c(NC4CCC(OC(=O)CN)CC4)c3)c2C1` (stereo not given): “inactive”; `CC1=C(C(=O)OCC2CCCO2)C(c2ccccc2OC(C)C)C2C(=O)CC(c3ccco3)CC2=N1` (stereo not given): 13.2 µM (active); `C[C@H](Nc1nc(Cl)nc2ccccc12)c1ccccc1`: “inactive”.
As to `CCCN(CCC)c1nc(N)c2ccccc2n1`, the AC50 result was “inactive”.
For `CC(C)SCC(=O)Nc1ncc2c(n1)-c1ccccc1CC2` the value was 6.37 µM (active); for `Cc1cccc(-n2c(C)cc(/C=C3/C(=N)N4N=C(CC(C)C)SC4=NC3=O)c2C)c1`, 25.4 µM (active); for `C=CCn1c(N)c(C(=O)OCCC)c2nc3ccccc3nc21`, 36.9 µM (active).
For the molecule `CCNc1nc(N2CCCC2)nc2ccccc12`, the AC50 entry was “inactive”.
For `c1ccc2c(N3CCOCC3)nc(N3CCOCC3)nc2c1` the value was “inactive”.
`COc1cc(OC)cc(C(=O)NCCNc2nc3cc(C)cc(C)c3cc2C#N)c1`: the AC50 was 27 µM (active).
Next, `CCCN(CCC)c1nc(N2CCCC2)nc2cc(OC)c(OC)cc12`: “inactive”; `CCCN(CCC)c1nc(Cl)nc2ccccc12`: “inactive”.
Next, `C[C@@H](Nc1nc(N2CCCC2)nc2ccccc12)c1ccccc1`: “inactive”; `COc1ccc(CCNC(=O)c2cc3c(=O)n4cccc(C)c4nc3n(CCCN3CCOCC3)c2=N)cc1`: 4.28 µM (active); `COc1ccc(-c2cc(C(F)(F)F)n3nc(N)nc3n2)cc1`: 54.5 µM (active).
For the molecule `Clc1nc(NCc2ccccc2)c2ccccc2n1`, the AC50 result is “inactive”.

Source of the values: PubChem BioAssay AID493094 (Broad Institute, 2011).
